One assay concerns SERPINA7 (gene 6906). Nature of the assay: CCTE_GLTED_hTBG: CCTE's human Thyroxine-binding Globulin (TBG) Inhibition Assay, Great Lakes Toxicology and Ecology Division (GLTED) Lab (AID 2284343; active = hit-call score of the fitted dose curve at least 0.9, where 1 is the maximum;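 also: active chemicals lower fluorescence versus DMSO baseline by displacing probe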). The gist of the method: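 Human thyroxine-binding globulin was exposed to each chemical for 2 hours, during which the ANSA probe could be displaced. Fluorescence was then measured at 380/475 nm, and loss of signal was analysed relative to DMSO.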

The test system of assay [1] is SRY-box transcription factor 2 (SOX2) Protein Expression, Deisenroth Lab, SOX2 (gene 6657). In words: CCTE_Deisenroth_DEVTOX-GLR_legacy_Sox2: (Legacy) CCTE's DevTox GLR-Endo Assay Evaluation of SRY-box transcription factor 2 (SOX2) Protein Expression, Deisenroth Lab (AID 2284346). The gist of the method:
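Read-out: fraction of Sox2+ cells by high-content fluorescence imaging of fixed RUES2-GLR cells after 48 h differentiation with two 24 h-spaced exposures. Positivity cutoff 5x BMAD above endoderm control median; 0.2% DMSO median subtracted.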

Assay [2] is described as follows: CCTE_Deisenroth_H295R-HTRF_384WELL_ESTRADIOL: CCTE's H295R-HTRF Assay Evaluation of Estradiol Concentration, Deisenroth Lab (AID 2284361). The conditions noted are these: actives raise or lower the signal. The gist of the method: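 Estradiol secreted into medium by H295R adrenocortical cells, quantified by HTRF after 48 h dosing over a nine-point 0.001 - 100 uM final range; gain or loss versus DMSO. Parallel ATP-luminescence viability readout; n=5 experiments.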

The nature of assay [3]: CCTE_Deisenroth_H295R-HTRF_384WELL_TESTOSTERONE: CCTE's H295R-HTRF Assay Evaluation of Testosterone Concentration, Deisenroth Lab (AID 2284373). The note with it: actives raise or lower the signal. Summed up:
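Testosterone secreted into medium was quantified by direct HTRF immunoassay after a 48 h treatment of H295R adrenocortical cells (nine concentrations, 0.001–100 uM final). Gain or loss fitted relative to DMSO; CellTiter-Glo viability read on same plates.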
Background: In TR-FRET formats the signal depends on donor and acceptor labels being close together.

The nature of assay [4]: CCTE_Deisenroth_H295R-HTRF_384WELL_CTOX: Cytotoxicity Assessment in CCTE's H295R-HTRF Assay, Deisenroth Lab (AID 2284380; active = hit-call score of the fitted dose curve at least 0.9, where 1 is the maximum). Here is the method:
CCTE_Deisenroth_H295R-HTRF_384WELL assay is a cell-based, multiplex-readout assay that uses H295R, a human adrenocortical carcinoma cell line, with measurements taken at 48 hours after chemical dosing in a 384-well microplateCCTE_Deisenroth_H295R-HTRF_384WELL_CTOX is one of 3 assay components measured in the CCTE_Deisenroth_H295R-HTRF_384WELL assay (2 hormones and 1 viability components). It is designed to make measurements of adenosine triphosphate (ATP), a form of viability reporter, as detected with luminescence intensity signals by CellTiter-Glo 2.0 cytotoxicity assay technology.This assay endpoint, CCTE_Deisenroth_H295R-HTRF_384WELL_CTOX, was analyzed in the positive fitting direction relative to DMSO as the negative control and baseline of activity. Using a type of viability reporter, loss-of-signal activity using CellTiter-Glo 2.0 technology was used to understand viability in the H295R cell line at 48hr of chemical exposure. To generalize the intended target to other relatable targets, this assay endpoint is annotated to the cell cycle intended target family, where the subfamily is cytotoxicity
Standard operating procedures for the cell culture medium, maintenance, expansion, and cryopreservation of the NCI-H295R adrenocortical carcinoma adherent cell line were adopted directly from guideline specifications (EPA 2011, OECD 2011). The assay workflow follows a three-day protocol consistent with the paradigm defined in OECD TG 456 and U.S. EPA OCSPP Guideline 890.1550. On day 0, cells are plated in 384-well microplates and acclimated for 24 hours. On Day 1, test chemicals are dispensed into separate 384-well microplates in a nine-point 2X dilution series (0.002 - 200 uM). Without aspirating the growth medium on the assay plates, test chemical suspension is dispensed to achieve a final 1X nominal concentration. Each chemical is run in technical triplicate at a final dilution series of 0.001 - 100 uM. On Day 3, following a 48-hour incubation period with test chemical, the conditioned medium samples are collected and transferred to 384-well sample storage plates. HTRF direct immunoassay technology is employed to detect E2 and T analytes in H295R conditioned medium. HTRF assays for E2 and T are performed with matched conditioned medium samples according to the manufacturer's protocol. Fluorescent endpoint measurements are conducted with a microplate reader equipped with an HTRF-compatible filter set (ex: 320 (10) […]; em: 620 (10) and 665 (10) nM). A multiplexed cell viability assay is implemented on the same plates used for chemical testing using the Promega CellTiter-Glo 2.0 assay. […] After collecting conditioned medium samples on Day 3, the viability assay is immediately performed and luminescence readings measured on a microplate reader. […]

Assay [5] has as its system SRY-box transcription factor 2 (SOX2) Protein Expression, Deisenroth Lab, SOX2 (gene 6657). In words: CCTE_Deisenroth_DEVTOX-GLR_Endo_SOX2: CCTE's DevTox GLR-Endo Assay Evaluation of SRY-box transcription factor 2 (SOX2) Protein Expression, Deisenroth Lab (AID 2284412; active = hit-call score of the fitted dose curve at least 0.9, where 1 is the maximum). The gist of the method: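 Endpoint is percent SOX2-positive cells (SOX2+ count/total cells) minus 0.2% DMSO control, from high-content imaging of fixed, nuclear-stained RUES2-GLR cells. Dosing twice at 24 h intervals over 48 h differentiation, 1 nM–200 uM in 10 points.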

For assay [6], the system named is SRY-box transcription factor 17 (SOX17) Protein Expression, Deisenroth Lab, SOX17 (gene 64321). Nature of the assay: CCTE_Deisenroth_DEVTOX-GLR_Endo_SOX17: CCTE's DevTox GLR-Endo Assay Evaluation of SRY-box transcription factor 17 (SOX17) Protein Expression, Deisenroth Lab (AID 2284413). The gist of the method: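 Human RUES2-GLR cells carrying an inducible fluorescent reporter are differentiated in defined media for 48 h and dosed twice, 24 h apart. After fixation and nuclear staining, imaging yields SOX17+ cell percentage relative to 0.2% DMSO-treated differentiated cells.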

Assay [7] concerns Brachyury (BRA) Protein Expression, TBXT (gene 6862). In words: CCTE_Deisenroth_DEVTOX-GLR_Endo_BRA: CCTE's DevTox GLR-Endo Assay Evaluation of Brachyury (BRA) Protein Expression, Deisenroth Lab (AID 2284417). The gist of the method:
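Endpoint is the fraction of BRA reporter-positive cells over total nuclei, corrected by subtracting the 0.2% DMSO value. Chemicals (1 nM - 200 uM, 10 points) were dosed twice during 48 h differentiation of RUES2-GLR cells, read by imaging.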

The nature of assay [8]: CCTE_Deisenroth_DEVTOX-GLR_Endo_CellCount: Viability Assessment in CCTE's DevTox GLR-Endo Assay, Deisenroth Lab (AID 2284420). Summed up:
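Measured 48 h after dosing: fluorescent nuclei counted by imaging in human RUES2-GLR cells under defined differentiation media, tested at 1 nM - 200 uM. Values are percent cell-count change relative to 0.2% DMSO.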

Assay [9] concerns SRY-box transcription factor 17 (SOX17) Protein Expression, Deisenroth Lab, SOX17 (gene 64321). In words: CCTE_Deisenroth_DEVTOX-GLR_Pluri_SOX17: CCTE's DevTox GLR-Pluri Assay Evaluation of SRY-box transcription factor 17 (SOX17) Protein Expression, Deisenroth Lab (AID 2284427; active = hit-call score of the fitted dose curve at least 0.9, where 1 is the maximum). The gist of the method: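 Using an inducible fluorescent SOX17 reporter in human pluripotent RUES2-GLR cells, compounds (1 nM - 200 uM) were given twice over 48 h differentiation. Percent SOX17+ cells minus DMSO control came from high-content image analysis.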

Structures are written as SMILES. Records with an inconclusive call do not appear. Activity calls are given as the source filed them. The calls were made as follows, unless noted: active = hit-call score of the fitted dose curve at least 0.9, where 1 is the maximum; inactive = score below 0.9.

Turning to `Cc1oc2c(NC(=O)c3c(Cl)cccc3Cl)cccc2c1C(C)(C)O`, the AC50 (as a rule, the midpoint of the concentration-response curve, whichever way the signal moves) in the assay with SERPINA7 (gene 6906) was 13.6 µM (active).

Consider `CCCCCCCCOC(=O)c1cc(O)c(O)c(O)c1`, for which the AC50 with SERPINA7 (gene 6906) is 3.42 µM (active).

For `CN(C)c1ccc(C(=C2C=CC(=[N+](C)C)C=C2)c2ccc(N(C)C)cc2)cc1`, the AC50 in the assay with SERPINA7 (gene 6906) was 50 µM (active).

In the case of `CCCCOC(=O)c1ccc(O)cc1`, the concentration at half-maximal activity (AC50) in assay [1] was 100 µM (active); in assay [2], 54.3 µM (active); in assay [5], 152 µM (active); in assay [6] it was 56.3 µM (active); in assay [7], 66.5 µM (active); in assay [8], 37.9 µM (active). Moreover, in assay [9], the AC50 was 51.6 µM (active). The result in [3] and in assay [4] was inactive.

For `OCCO`, the molecule was called inactive in [1], in [6], in assay [7] and in assay [8].

With `CC/C(=C(/CC)c1ccc(O)cc1)c1ccc(O)cc1`, the AC50 was 1.87 µM (active) with SERPINA7 (gene 6906); 2.43 µM (active) in assay [1]; 2.78 µM (active) in assay [5]; 0.65 µM (active) in assay [6]; 0.891 µM (active) in assay [7]; 1.58 µM (active) in [8]. Moreover, the AC50 in assay [9] was 1.83 µM (active).

With `O=C(O)Cc1cc(I)c(Oc2ccc(O)c(I)c2)c(I)c1`, the AC50 in the assay on SERPINA7 (gene 6906) was 0.0733 µM (active).

Consider `CC(C)(c1cc(Br)c(O)c(Br)c1)c1cc(Br)c(O)c(Br)c1`, for which the AC50 in the assay with SERPINA7 (gene 6906) was 2.16 µM (active).

Take `CCCCCCCCOc1ccc(C(=O)c2ccccc2)c(O)c1`: the AC50 with SERPINA7 (gene 6906) is 39.1 µM (active).

Turning to `CO[C@H]1/C=C/O[C@@]2(C)Oc3c(C)c(O)c4c(O)c(c(/C=N/N5CCN(C)CC5)c(O)c4c3C2=O)NC(=O)/C(C)=C\C=C\[C@H](C)[C@H](O)[C@@H](C)[C@@H](O)[C@@H](C)[C@H](OC(C)=O)[C@@H]1C`, in assay [1], the result was inactive. Also, the AC50 in assay [5] was 83.6 µM (active); in assay [6], 70.3 µM (active); in [7], 88.8 µM (active); in [8], 41.5 µM (active); in assay [9], 137 µM (active).
